ChEMBL document CHEMBL3433997, “St. Jude Leishmania screening dataset” (2016)

Assays:
Type in all cases: functional
[1] = biological target: Solute carrier family 2, facilitated glucose transporter member 1 (Homo sapiens) (UniProt P11166); experiment: ST_JUDE_LEISH: Cytotoxicity at 2uM final concentration against transgenic Leishmania Mexicana promastigotes LmGLUT1 that are glucose transport deficient and complemented with the human glucose transporter GLUT1. Activity is measured by DNA content using SYBR green in vitro
[2] = biological target: Hexose transporter 1 (Plasmodium falciparum) (UniProt O97467); experiment: ST_JUDE_LEISH: Cytotoxicity at 2uM final concentration against transgenic Leishmania Mexicana promastigotes LmPfHT that are glucose transport deficient and complemented with the Plasmodium falciparum hexose transporter. Activity is measured by DNA content using SYBR green in vitro
[3] = biological target: Glucose transporter (Leishmania mexicana) (UniProt O61059); experiment: ST_JUDE_LEISH: Cytotoxicity at 2uM final concentration against transgenic Leishmania Mexicana promastigotes LmGT2 that are glucose transport deficient and complemented with the L. Mexicana glucose transporter 2. Activity is measured by DNA content using SYBR green in vitro

Solute carrier family 2, facilitated glucose transporter member 1 (Homo sapiens), sequence (P11166 whole entry): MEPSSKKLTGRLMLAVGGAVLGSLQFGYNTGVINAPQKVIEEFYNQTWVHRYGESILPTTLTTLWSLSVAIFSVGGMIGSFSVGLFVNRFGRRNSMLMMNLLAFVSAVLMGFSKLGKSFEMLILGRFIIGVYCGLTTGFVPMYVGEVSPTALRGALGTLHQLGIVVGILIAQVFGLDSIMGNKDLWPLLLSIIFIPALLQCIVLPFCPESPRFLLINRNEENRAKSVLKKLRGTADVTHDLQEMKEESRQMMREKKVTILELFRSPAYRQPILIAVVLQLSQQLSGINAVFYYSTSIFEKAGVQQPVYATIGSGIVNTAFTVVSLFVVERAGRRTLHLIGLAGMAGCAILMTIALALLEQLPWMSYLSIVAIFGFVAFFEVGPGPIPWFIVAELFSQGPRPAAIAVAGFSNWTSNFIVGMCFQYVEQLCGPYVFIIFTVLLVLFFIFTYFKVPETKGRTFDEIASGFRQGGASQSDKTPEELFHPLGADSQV

CN1C2CCC1c1cc(NC(=O)c3cc(-c4ccc(Cl)cc4)cs3)ccc12 (stereo not drawn)
inhibition [1]: 8.89%
inhibition [2]: 9.62%
inhibition [3]: 8.52%

CN1CC=C(c2c[nH]c3ccc(Br)cc23)CC1
inhibition [1]: 1.93%
inhibition [2]: 0.19%
inhibition [3]: -0.72%

CN(C)CCCn1cc(C(=O)OC2CC3CCC(C2)N3C)c2cc(-c3ccccc3)ccc21 (stereo not drawn)
inhibition [1]: 12.9%
inhibition [2]: 6.68%
inhibition [3]: 9.57%

CC[C@H]1CN2CCc3cc(OC)c(OC)cc3[C@@H]2C[C@@H]1C[C@H]1NCCc2c1cc(OC)c(OC)c2Br
inhibition [1]: 88%
inhibition [2]: 86.6%
inhibition [3]: 84.7%

O=C(/C=C/c1ccc(Cl)c(Cl)c1)N1CCC(CN2CCC(c3c[nH]c4ccc(O)cc34)CC2)CC1
inhibition [1]: 1.04%
inhibition [2]: -0.44%
inhibition [3]: 4.21%

Cc1nc2ccccc2n1C1CC2CCC(C1)N2Cc1nccn1-c1ccccc1 (stereo not drawn)
inhibition [1]: 0.86%
inhibition [2]: 3.24%
inhibition [3]: 2.15%

CCCc1c(C(=O)NC2CCC(CN3CCC(c4c[nH]c5ccccc45)CC3)CC2)cnn1-c1c(Cl)cc(Cl)cc1Cl (stereo not drawn)
inhibition [1]: 4.74%
inhibition [2]: 3.29%
inhibition [3]: 3.07%

Oc1ccccc1CNCC(O)c1cccc(C(F)(F)F)c1 (stereo not drawn)
inhibition [1]: -0.54%
inhibition [2]: -1.26%
inhibition [3]: -1.55%

c1ccc2c(NCCCCCCNc3c4ccccc4nc4ccccc34)c3ccccc3nc2c1
inhibition [1]: 5.54%
inhibition [2]: 6.29%
inhibition [3]: 4.31%

CC(C)CNCc1cccc(-c2cccc(CN(C(=O)NC3CCCCC3)C3CCN(Cc4ccccc4)CC3)c2)c1
inhibition [1]: 8.3%
inhibition [2]: 4.64%
inhibition [3]: 5.98%

CC(=O)C1(c2ccccc2)CCN(CCC2(c3ccc(Cl)c(Cl)c3)CN(C(=O)Nc3cc(F)cc(F)c3)CCO2)CC1 (stereo not drawn)
inhibition [1]: 2.31%
inhibition [2]: 2.4%
inhibition [3]: -0.62%

O=C(/C=C/c1cc(F)cc(C(F)(F)F)c1)N1CCC(CN2CCC(c3c[nH]c4ccccc34)CC2)CC1
inhibition [1]: 0.47%
inhibition [2]: 1.39%
inhibition [3]: 2.96%

Cc1ccc2c(C3=CCN(CCCCC4(C)C(=O)Nc5ccccc54)CC3)c(C)[nH]c2c1 (stereo not drawn)
inhibition [1]: 0.29%
inhibition [2]: 0.34%
inhibition [3]: -0.56%

CCOC(C(=O)OCC1CCCN1C)(c1ccccc1)c1ccccc1 (stereo not drawn)
inhibition [1]: 1.35%
inhibition [2]: -0.09%
inhibition [3]: 0.01%

CCCCNC(c1ccc(Cl)cc1)C(O)c1ccc(Cl)cc1 (stereo not drawn)
inhibition [1]: 8.3%
inhibition [2]: 8.45%
inhibition [3]: 9.91%

O=C(NC1CCC(CN2CCC(c3c[nH]c4ccccc34)CC2)CC1)c1cc(-c2ccccc2)c(C(F)(F)F)s1 (stereo not drawn)
inhibition [1]: 11.2%
inhibition [2]: 14.7%
inhibition [3]: 6.95%

C#CCN1CCC2=C(C1)c1c(O)cc(C(C)CCCc3ccc(F)cc3)cc1OC2(C)C (stereo not drawn)
inhibition [1]: 1.13%
inhibition [2]: 0.61%
inhibition [3]: 0.09%

O=C(NC1CCC(CN2CCC(c3c[nH]c4ccccc34)CC2)CC1)c1[nH]c(=O)[nH]c(=O)c1F (stereo not drawn)
inhibition [1]: -0.09%
inhibition [2]: 0.08%
inhibition [3]: -0.11%

CNC(=O)c1ccc2[nH]cc(C3CCN(CC4CCC(NC(=O)/C=C/c5ccccc5Cl)CC4)CC3)c2c1 (stereo not drawn)
inhibition [1]: 10.8%
inhibition [2]: 9.61%
inhibition [3]: 8.45%

O=C(Nc1ccc(Cl)c(Cl)c1)N1CCC(CN2CCC(c3c[nH]c4ccccc34)CC2)CC1
inhibition [1]: 6.13%
inhibition [2]: 5.01%
inhibition [3]: 4.11%

COc1ccc(CCNCc2ccc3c(C)cc(N)nc3c2)cc1
inhibition [1]: 0.82%
inhibition [2]: 2.73%
inhibition [3]: 2.71%

O=C(NC1CCC(CN2CCC(c3c[nH]c4ccccc34)CC2)CC1)c1ccc(-c2cc(C(F)(F)F)ccc2Cl)o1 (stereo not drawn)
inhibition [1]: 4%
inhibition [2]: 6.53%
inhibition [3]: 3.83%

Oc1cc2c(cc1CN1CCN(Cc3ccccc3)CC1)CCC2
inhibition [1]: 0.8%
inhibition [2]: 1.17%
inhibition [3]: -1.19%

O=C(/C=C/c1ccc(Cl)c(Cl)c1)NCCCCCN1C2CCC1CC(c1c[nH]c3ccccc13)C2 (stereo not drawn)
inhibition [1]: 0.42%
inhibition [2]: 1.9%
inhibition [3]: 2.33%

O=C(O)c1ccc2nc(-c3ccc(-c4ccccc4)cc3)n(C3CCN(Cc4ccc(-c5ncc[nH]5)cc4)CC3)c2c1
inhibition [1]: 9.41%
inhibition [2]: 8.89%
inhibition [3]: 8.84%

COc1ccc(CN2CCN(CCOC(c3ccc(F)cc3)c3ccc(F)cc3)CC2)c(O)c1
inhibition [1]: 6.6%
inhibition [2]: 3.26%
inhibition [3]: 2.85%

Cc1[nH]c2cc(F)ccc2c1C1=CCN(CCCCC2(C)C(=O)Nc3ccccc32)CC1 (stereo not drawn)
inhibition [1]: 2.11%
inhibition [2]: 1.23%
inhibition [3]: 0.15%

CN(Cc1ccccc1)C1CCN(CCc2c[nH]c3ccc(F)cc23)CC1
inhibition [1]: 6.41%
inhibition [2]: 5.56%
inhibition [3]: 7.12%

CC(C)CNCc1ccc(-c2cccc(CN(C(=O)CCC3CCCC3)C3CCN(Cc4ccccc4)CC3)c2)cc1
inhibition [1]: 16.4%
inhibition [2]: 12.3%
inhibition [3]: 10.7%

O=C(c1cc(C(=O)NCc2ccc(Cl)cc2)c(=O)n(Cc2ccc(Cl)cc2)c1)c1cc(F)ccc1O
inhibition [1]: 2.53%
inhibition [2]: 1.86%
inhibition [3]: 1.19%

Cc1[nH]c2c(C)cc(NS(C)(=O)=O)cc2c1C1CCN(CC2CCN(C(=O)/C=C/c3ccc(Cl)c(Cl)c3)CC2)CC1
inhibition [1]: 1.48%
inhibition [2]: 3.63%
inhibition [3]: 4.65%
